High-throughput results: PubChem, National Center for Advancing Translational Sciences (NCATS)
The list is not random: actives were taken first. Their share in the collection is about 21%.
DT40 TDP1 CPT = DT40-hTDP1 cell growth loss with CPT; 420,000 tested, 12% active; Potency, µM (highest dose often 46.2 µM), for inactives: at the top dose activity change, negative = growth inhibition, actives largely listed as inhibitors; chicken DT40 Tdp1-/-;hTDP1 cells + 20 nM CPT, ATP luminescence, 48 h; AID 686979; further: potency means the concentration at half of the fitted maximal effect; on the % scale 0 is the no-effect control and ±100 the full control effect; nearly all actives have a fitted effect of over 55% in size
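Chicken DT40 Tdp1-/- cells stably complemented with human TDP1 were seeded at 400 cells/well in medium containing 20 nM camptothecin, exposed to pin-transferred compounds, and grown at 37 °C for at least 48 hr. Viability was read as ATP luminescence.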
D3 antag = blocks the human D3 dopamine receptor; AID 652054; D3R cells, DiscoveRx beta-arrestin luminescence, antagonist mode; active compounds read low; max response, negative = inhibition, %; 360,000 tested, 2.5% active; in the data active means max response below about -50%; inconclusive means no clear call, values can overlap the other calls; further: on the % scale 0 is the no-effect control and ±100 the full control effect
Target sequence (P35462 whole entry, looked up): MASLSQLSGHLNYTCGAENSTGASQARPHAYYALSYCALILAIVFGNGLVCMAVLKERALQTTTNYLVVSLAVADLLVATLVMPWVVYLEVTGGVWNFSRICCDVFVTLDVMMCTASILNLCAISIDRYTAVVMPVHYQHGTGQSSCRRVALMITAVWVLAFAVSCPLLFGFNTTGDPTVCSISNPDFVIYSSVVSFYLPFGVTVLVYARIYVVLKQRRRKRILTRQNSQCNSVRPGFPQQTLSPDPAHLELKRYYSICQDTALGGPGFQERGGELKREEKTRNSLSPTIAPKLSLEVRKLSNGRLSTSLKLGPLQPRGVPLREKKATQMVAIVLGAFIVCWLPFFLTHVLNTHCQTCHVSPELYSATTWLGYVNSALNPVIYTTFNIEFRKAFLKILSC
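Cells expressing the human receptor were seeded at 1500 cells/well, incubated overnight at 37 degrees C in 5% CO2, then exposed to library compounds with dopamine controls for 90 minutes at 37 degrees C before luminescent detection.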
IL1B secr inh = blocks inflammasome-driven IL-1 beta release. THP-1 LPS/ATP IL-1B secretion, AlphaLISA, 16 h; active compounds read low. activity change, % at 57.5 µM. 360,000 tested, 4.7% active; in the data active means activity change below about -50%; inconclusive means mostly about -30% to -49%; further: on the % scale 0 is the no-effect control and ±100 the full control effect
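Secreted IL-1B measured by AlphaLISA bead assay after 16 h compound exposure of THP-1 cells; compounds (final up to 57.5 uM) added 1 h before LPS (250 ng/mL) and ATP (1.25 mM) stimulation; lower signal means less secretion.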
DT40 TDP1 no CPT = qHTS for Inhibitors of human tyrosyl-DNA phosphodiesterase 1 (TDP1): qHTS in cells in absence of CPT | DT40 Tdp1-/- hTDP1 cells, no CPT, ATP luminescence, 48 h | Potency, µM (series often up to 46.2 µM), for the others: at the top dose activity change, negative = growth inhibition, most hits filed as inhibitors | 420,000 tested, 15% active | AID 686978, 2013; further: potency means the concentration at half of the fitted maximal effect; on the % scale 0 is the no-effect control and ±100 the full control effect; nearly all actives have a fitted effect of over 55% in size
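Compound effects on proliferation are scored in DT40 Tdp1-/-;hTDP1 cells in the absence of CPT. ATP levels (CellTiter-Glo luminescence) are recorded after a ≥48 hr, 37 °C incubation.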
ClpP mod = qHTS Assay for Activators of ClpP | purified B. subtilis ClpP, FRET peptide cleavage, 20 min | Potency, µM (doses to about 57.5 µM), for the others: at the highest dose activity change, negative = active | 340,000 tested, 1.9% active | AID 651965, 2013; active means well fitted falling curve with a large enough effect; inconclusive means small, poorly fitted or top-dose-only effect; inactive means no such curve, though single readings can be large or run the other way; further: potency means the concentration at half of the fitted maximal effect; the source files actives as falling curves though it sought activators and does not explain the sign; nearly all actives have a fitted effect of over 65% in size
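FRET quenching reversal measured ClpP activation: 10 microg/mL B. subtilis ClpP at pH 8 with the FRET-FV decapeptide, read at 430 nm after 320 nm excitation. The 20-min minus 0-min signal was scaled between DMSO/no-enzyme wells and ADEP (5.8 microM final).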
D3 ag = agonists of human D3 dopamine receptor | 410,000 tested, 0.58% active | max activation, % | D3R DiscoveRx beta-arrestin cells, luminescence, 90 min | AID 652048 | P35462; in the data active means max activation above about 30%; further: 0% is about no effect
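Agonist mode: compounds and dopamine controls were applied to plated cells for 90 min at 37 degrees C after an overnight attachment at 1500 cells/well. Luminescent read-out followed 30 - 60 minutes at room temperature with DiscoveRx detection reagent.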
Numbers without * were called inactive; ? = inconclusive; nt = no result shown. Unless noted, the call rests on the fitted dose curve; in most records, active means well fitted inhibition curve with a large enough effect; inconclusive means small, poorly fitted or top-dose-only effect; inactive means flat fitted curve, though single readings scatter.

SMILES	DT40 TDP1 CPT	D3 antag	IL1B secr inh	DT40 TDP1 no CPT	ClpP mod	D3 ag
CC1CCN(C(=O)CCCl)c2ccccc21 (configuration not stated)	5.1%	-9.4	-5.3	-17.7%	2.1%	2.5
COc1ccc(S(=O)(=O)N2CCOCC2)cc1C(=O)N1CCCCCC1	0.5%	1.8	-6.6	-13.3%	-1.1%	1.2
CS(=O)(=O)Nc1cccc(NC(=O)c2ccc(-n3ccnc3)c3ccoc23)c1	13µM*	-23.8	-27.5	14.6µM*	-0.2%	-7.5
Cc1ccc(OCC(=O)Nc2ccc3nc(SCc4ccccc4)sc3c2)cc1	-23.0%	nt	nt	?	-0.5%	2.6
CCNC(=O)CC1SC(=Nc2ccc(Cl)cc2)N(CC)C1=O (configuration not stated)	?	-0.2	-1.4	20.6µM*	-1.9%	-3.5
CCOC(=O)CCCCC(=O)c1[nH]c(=O)[nH]c1CSc1nc(C)cc(=O)[nH]1	4.0%	18.4	?	9.1%	0.5%	4.8
Clc1cccc(C2Nc3cccc4cccc(c34)N2)c1	5.17µM*	0.5	-23.3	10.3µM*	nt	0.4
COc1cc(OC)c(C2Nc3cccc4cccc(c34)N2)c(OC)c1	20.6µM*	-22.3	-15.6	14.6µM*	3.7%	-2.4
Cc1ccc(SCC(=O)c2c(C)nc3ccccn23)cc1	20.6µM*	-7.0	?	10.3µM*	nt	1.3
COc1ccc(C(=O)Nc2ccccc2C(=O)N/N=C/c2ccncc2)cc1OC	16.4µM*	12.0	-20.4	16.4µM*	nt	-1.8
Cc1cc2nc(C3CCCCC3)c(Cc3cccc(Cl)c3)n2c(C)c1Br	-18.0%	24.5	38.4	-25.2%	-1.9%	-0.9
CC1=C(C(=O)N(C)C)CC(CC(=O)NC2CCCC2)C(=O)N1CCC1=CCCCC1 (configuration not stated)	-1.6%	17.4	7.9	-24.7%	0.3%	4.5
CCc1nc2ccc(C(=O)NCCOc3ccc(OC)cc3)cn2c1N(C=O)Cc1ccc(OC)cc1	23.1µM*	0.0	0.0	?	-6.7%	-10.0
COc1ccc(-c2nc3cc(C)c(Br)c(C)n3c2CC(C)(C)C)cc1OC	-12.3%	24.0	-21.8	-26.3%	1.7%	9.1
O=C(CCl)c1cc2c3c(c1)CC(=O)N3CCC2	1.16µM*	-25.0	-70.9*	0.326µM*	-1.5%	-7.4
CNC(=O)c1ccc(C)c(NC(=O)C2=C(C)OCCS2)c1	-2.4%	12.5	0.0	12.0%	1.3%	0.6
COc1ccc(-c2[nH]ncc2-c2ccc3c(c2)OCCO3)c(O)c1	4.61µM*	40.1	6.5	7.31µM*	-10.7%	0.8
Cc1cccc(Cc2c(C)nc3nc(SCc4ccccc4F)nn3c2C)c1	13µM*	nt	nt	9.2µM*	?	-15.6
CCCCc1c(C)[nH]c2nc3ccccc3n2c1=O	1.3%	-2.3	-4.6	1.2%	1.8%	-6.3
CN(C)C(=O)c1ccc(N/C=C(\C=O)c2nc3ccccc3o2)cc1	-4.0%	-1.0	57.3	30.2%	nt	-2.6
